FEN1 inh: blocks human flap endonuclease 1; Recombinant FEN1 flap cleavage, fluorescence, 15 min; Potency, µM (top dose mostly 114 µM), hits mostly inhibitors; 0.35% of 390,000 active; AID 588795; also: nearly all actives have a fitted effect of over 65% in size
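Reaction started by adding substrate (50 nM final) to 10 nM enzyme after 15 min room-temperature compound preincubation. Reads at 0 and 15 min, with data normalized and fitted to a four-parameter Hill equation.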
WRN helicase inh: WRN helicase (human) inhibition | Q14191 | WRN helicase unwinding, fluorescent forked duplex, kinetic | 0.46% of 360,000 active | Potency, µM (doses to about 114 µM), actives largely listed as inhibitors; also: nearly all actives have a fitted effect of over 55% in size
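Fluorescence dequenching readout, ex 525 nm/em 598 nm, kinetic mode: forked duplex DNA (100 nM final) with adjacent fluorophore and quencher unwound by WRN (20 nM final) with 2 mM ATP. Compound preincubation 15 min, room temperature.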
BLM inh: inhibitors of human Bloom syndrome helicase BLM; Potency, µM (highest dose often 56.1 µM), hits mostly inhibitors; P54132; AID 2528; 0.2% of 350,000 active; recombinant BLM DNA unwinding, fluorescence dequenching; also: nearly all actives have a fitted effect of over 35% in size
Target sequence (P54132 whole entry, looked up): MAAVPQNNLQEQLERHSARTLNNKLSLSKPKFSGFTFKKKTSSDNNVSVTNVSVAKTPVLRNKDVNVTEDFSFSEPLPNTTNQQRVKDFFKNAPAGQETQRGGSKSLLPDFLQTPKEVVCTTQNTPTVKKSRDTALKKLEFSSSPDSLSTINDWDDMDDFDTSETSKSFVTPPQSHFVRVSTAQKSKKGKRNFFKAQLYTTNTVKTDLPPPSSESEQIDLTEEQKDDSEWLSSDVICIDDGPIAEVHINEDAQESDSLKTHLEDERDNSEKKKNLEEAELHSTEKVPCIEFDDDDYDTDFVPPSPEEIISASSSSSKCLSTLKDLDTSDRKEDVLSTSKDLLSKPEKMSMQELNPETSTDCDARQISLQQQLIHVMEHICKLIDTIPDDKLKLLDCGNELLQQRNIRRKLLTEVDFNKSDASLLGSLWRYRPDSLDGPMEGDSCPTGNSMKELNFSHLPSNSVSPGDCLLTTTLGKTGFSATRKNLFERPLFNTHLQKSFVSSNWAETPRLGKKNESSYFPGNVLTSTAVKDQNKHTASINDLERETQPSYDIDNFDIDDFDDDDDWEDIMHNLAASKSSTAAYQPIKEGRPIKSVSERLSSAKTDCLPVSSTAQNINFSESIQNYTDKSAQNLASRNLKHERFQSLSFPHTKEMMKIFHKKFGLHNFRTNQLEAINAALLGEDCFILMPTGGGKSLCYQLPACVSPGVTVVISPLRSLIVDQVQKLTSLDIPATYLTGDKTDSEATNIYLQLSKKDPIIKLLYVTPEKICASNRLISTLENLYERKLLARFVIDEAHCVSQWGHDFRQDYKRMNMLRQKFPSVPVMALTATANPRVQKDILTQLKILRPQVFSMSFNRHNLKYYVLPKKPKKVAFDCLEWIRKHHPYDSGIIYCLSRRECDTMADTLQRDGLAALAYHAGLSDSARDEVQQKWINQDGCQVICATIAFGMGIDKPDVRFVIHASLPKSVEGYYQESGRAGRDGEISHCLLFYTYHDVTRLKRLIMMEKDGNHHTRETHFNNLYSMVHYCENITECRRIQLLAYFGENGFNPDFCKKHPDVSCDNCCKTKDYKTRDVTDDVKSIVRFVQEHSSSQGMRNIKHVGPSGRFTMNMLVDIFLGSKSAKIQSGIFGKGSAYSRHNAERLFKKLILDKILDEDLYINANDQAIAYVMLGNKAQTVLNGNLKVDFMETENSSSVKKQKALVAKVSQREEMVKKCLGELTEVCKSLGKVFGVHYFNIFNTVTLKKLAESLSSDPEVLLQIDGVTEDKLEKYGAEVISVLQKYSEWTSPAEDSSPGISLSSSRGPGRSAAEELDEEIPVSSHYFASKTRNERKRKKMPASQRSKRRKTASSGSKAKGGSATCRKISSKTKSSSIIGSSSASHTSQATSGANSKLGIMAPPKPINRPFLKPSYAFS
APE1 inh: inhibitors of human APE1 endonuclease; P27695; recombinant APE1, TAMRA/BHQ-2 abasic DNA cleavage fluorescence; Potency, µM (titrated, usually from 65.8 µM), actives largely listed as inhibitors; 0.35% of 350,000 active; also: nearly all actives have a fitted effect of over 55% in size
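Incision of a quenched TAMRA/BHQ-2 THF abasic-site duplex (50 nM) by 0.75 nM APE1, after 15 min compound preincubation, measured as fluorescence increase over three 60 s reads. Values normalized to buffer, DMSO and NSC13755 control wells.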
RECQ1 inh: RECQ1 (human) helicase inhibition; P46063; RECQ1 DNA unwinding, red fluorescence kinetic read; Potency, µM (series often up to 57.3 µM), actives largely listed as inhibitors; 0.54% of 240,000 active; AID 2549; also: nearly all actives have a fitted effect of over 30% in size
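50 nM RECQ1T1 preincubated 15 min with compound in Tris pH 8.0 buffer with MgCl2, DTT, Tween-20 and 2.5 ug/ml poly(dI-dC); started with 200 nM TAMRA/BHQ-2 forked duplex and 2 mM ATP. Unwinding read as fluorescence (525/598 nm), two reads 2 h apart.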
PI5P4K alpha inh: inhibitors of human PI5P4K alpha. P48426. PI5P4Kalpha enzyme, ADP-Glo luminescence, 60 min; active compounds read low. max response, %. 1.2% of 330,000 active. AID 652105; active = max response of -50% or lower; inconclusive = between -30% and -50%; inactive = -30% or higher; also: value at the top dose of about 77 µM
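Compounds were pin-transferred onto PI5P4Kalpha and substrate in HEPES pH 7.4 buffer with EGTA, CHAPS and 5% DMSO. ATP (5 microM final) started the reaction, which ran 60 minutes at room temperature before ADP-Glo detection.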
A number is an active result; . = inactive; ? = inconclusive; / = no result shown; [ ] = remark or other dose. Sampled rows, rich in hits. Any-hit rate of the full collection: about 1.5%. Unless noted, calls follow the shape of the dose curve; as a rule, active = well fitted curve in the direction sought with a large enough effect; inconclusive = small, poorly fitted or top-dose-only effect, or another doubt; inactive = no such curve, though single readings can be large; an effect the other way counts as inactive or inconclusive.

SMILES	FEN1 inh	WRN helicase inh	BLM inh	APE1 inh	RECQ1 inh	PI5P4K alpha inh
CCC(C)C(N)C1=NC(C(=O)N[C@@H](CC(C)C)C(=O)N[C@H](CCC(=O)[O-])C(=O)N[C@H](C(=O)N[C@H]2CCCCNC(=O)[C@H](CC(N)=O)NC(=O)[C@@H](CC(=O)[O-])NC(=O)[C@H](Cc3cnc[nH]3)NC(=O)[C@@H](Cc3ccccc3)NC(=O)[C@H]([C@@H](C)CC)NC(=O)[C@@H](CCCN)NC2=O)[C@@H](C)CC)CS1.[Zn+2] (some centres not stated)	8.9µM	.	/	/	/	.
Cc1c(Cl)cccc1-n1nc(C)c2c(C)cc(=O)n(CC(=O)N3CCCc4ccccc43)c21	.	/	.	/	/	/
Cc1cccc(NC(=O)CSc2cn[nH]n2)c1	.	.	.	.	/	.
CC[N+](C)(C)c1ccc(/C=C/c2ccnc3ccccc23)cc1	40µM	/	/	/	/	/
Nc1nc(N)c(N=Nc2ccccc2)c(=O)[nH]1	.	.	/	/	/	.
Cc1cc(/C=C2\SC(=S)NC2=O)cc(C)c1O	.	.[11.6 µM]	.	.	.	-76
CC(=O)N=c1nc(-c2ccccc2)n(-c2ccccc2)s1	.	/	/	/	/	/
O=c1c(Cl)c(O)c2cccc3c4ccccc4n1c23	?	.	.	.	.	-56.8
COc1ccccc1-n1c2nc3ccccc3nc2c2c(=O)n(-c3cc(C)cc(C)c3)cnc21	.	.	.	.	.	.
Cn1c(-c2ccc3nc(N)sc3c2)nc2cc(N)ccc21	56.2µM	?	.	?	.	.
Cc1cc(C)c(S(=O)(=O)/N=C2/C=C(SCC(=O)O)C(=O)c3ccccc32)cc1C	10µM	17.8µM	31.6µM	?	?	?
CN(C)S(=O)(=O)c1cccc(NC(=S)N/N=C/c2cccc(O)c2)c1	.	.	.	.	.	.
Nc1nc(N=Nc2ccc(O)cc2)cc(=O)[nH]1	/	.	/	/	/	-52
O=[N+]([O-])c1c(NCCCO)cc(SCc2ccco2)c2nonc12	?	.	.	.	.	.
Cc1ccc2c(c1)C(O)(CC(=O)c1ccc(C)s1)C(=O)N2 (configuration not stated)	.	.	.	?	.	.
Cc1cnc(C=NNC(N)=S)c2cccc(N)c12	?	?	/	/	/	-53.2
C=C(C(=O)OC)C(NC(=O)OC)c1ccccc1 (configuration not stated)	/	/	.	.	.	/
COc1cc(/C=C(\C#N)C(=O)Nc2ccc3c(c2)OCCO3)ccc1O	.	?	.	.	.	-56
Cc1cc2nc3ccc(N(C)C)cc3nc2cc1N	?	50µM	/	/	/	?
COC(=O)c1cccc(-n2c(C)cc(/C=C3\SC(=O)NC3=O)c2C)c1	/	.	/	/	/	.
C/C(=N\Nc1ccc([N+](=O)[O-])cc1[N+](=O)[O-])c1cccnc1	.	.	.	.	/	.
O=[N+]([O-])c1cccc(/C=N\N=C2c3ccccc3-c3ccccc32)c1O	.	.	.	.	.	-54
Cc1nn(-c2ccccc2)c2c1N(CC(=O)N1CCN(c3ccc(F)cc3)CC1)C(=O)CS2	.	/	.	/	/	/
CC(C)(C)N[S+](=O)([O-])c1cccc(-c2nnc(SCC(=O)Nc3ccc(C(=O)O)cc3)n2-c2ccccc2)c1	/	/	/	.	/	/
Cc1ccc(S(=O)(=O)/N=C2/NC(=O)/C(=C/c3cccnc3)S2)cc1	.	?	.	.	.	?
SMILES	FEN1 inh	WRN helicase inh	BLM inh	APE1 inh	RECQ1 inh	PI5P4K alpha inh
COc1cc(NC(=O)c2cnc(N)s2)cc(C(=O)Nc2cccc(C(F)(F)F)c2)c1	56µM	.	.	.	.	.
COc1cc2nc(CCc3nc4cc(OC)c(OC)cc4[nH]3)[nH]c2cc1OC	.	/	/	/	/	/
O=C(COC(=O)c1ccc(NS(=O)(=O)c2cccs2)cc1)Nc1nc2c(F)c(F)c(F)cc2s1	.	.	.	?	?	-90
COc1cc2oc(=O)ccc2cc1O	/	/	.	.	.	/
CN(Cc1ccccc1)c1ccc(/C=C/c2nc3ccccc3s2)cc1	35.5µM	/	/	/	/	/
CCn1cc(C(=O)NCCc2ccc(OC)c(OC)c2)c(=O)c2cc(S(=O)(=O)N3CCC(C)CC3)ccc21	.	/	.	/	/	/
NC(=O)c1ccsc1NC(=O)COC(=O)c1ccc(Cl)nc1	.	.	/	.	/	.
O=C(COc1ccccc1)Nc1ccc2nc(SCC(=O)N3CCOCC3)sc2c1	.	/	.	/	/	/
Cc1c(C(=O)Nc2nc(-c3ccc(F)cc3)ns2)oc2ccc(Cl)cc12	.	/	.	/	/	/
COc1ccc(OC)c(CCNC(=O)CSc2ccsc2[N+](=O)[O-])c1	.	.	.	.	.	-55.3
O=C1OC(NC(=O)c2ccccc2)C(n2cc(CO)nn2)=C1Cl (configuration not stated)	.	50µM	.	.	.	?
COc1ccc(-c2csc(NC(=O)c3ccccc3NS(=O)(=O)c3ccc(C)cc3)n2)cc1	?	.	.	.	?	.
COc1cc(C(c2sc3nc(C)nn3c2O)N2CCC3(CC2)OCCO3)cc(OC)c1OC (configuration not stated)	.	.	.	.	.	-50
NC(=S)N/N=C/c1cn(-c2ccccc2)nc1-c1cccnc1	?	.	.	.	.	-54
CCN1CCCc2cc(CN(CCN3CCOCC3)C(=S)Nc3ccc(OC)cc3)ccc21	.	.	.	6.3µM	.	.
CN1/C(=C\C(=O)COC(=O)CNC(=O)c2ccccc2F)C(C)(C)c2ccccc21	.	.	.	.	.	.
O=C(C[N+]12CN3CN(CN(C3)C1)C2)c1ccc(Cl)cc1	.	/	/	/	/	/
O=C(C[N+]12CN3CN(CN(C3)C1)C2)c1ccc(O)c(O)c1	14µM	/	/	/	/	/
COC(=O)C1=C(C)N(CCCC(=O)O)C(=O)NC1c1ccccc1OS(=O)(=O)c1ccc([N+](=O)[O-])cc1 (configuration not stated)	.	.	/	/	/	-105.2
CC(=O)c1ccc(-c2ccc(/C=C(/Sc3n[nH]c(C)n3)C(=O)O)o2)cc1	50.1µM	.	.	.	.	.
Cc1c(C(=O)NCCc2ccc(Cl)cc2)cccc1-n1cnc2cccnc21	?	/	.	/	/	/

Screens from PubChem BioAssay.
